Where “and” joins values, the source holds several entries; their conditions need not be identical. Equal entries are not always repeated. This is part of a sample that, as a whole, favours compounds with a hit. Of some 83,000 tested, about 20% had one in any assay.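 Cells were grown in 96-well plates and exposed to the test compound at a single concentration for 48 hours; results are reported as percent growth, with values below 10 considered active.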 Unmarked numbers belong to inactive results. Calls of active or inactive are those of the source.

Holding throughout (test): NCI-60 one-dose screen, 48 h (100 = growth as untreated, 0 = no growth, -100 = all killed)
Settings in all cases: 10 µM unless noted

Assay [1] relates to DU-145 prostate.
In assay [2] the test system is K-562 leukemia.
For assay [3], the system named is MALME-3M melanoma.
Assay [4] deals with MDA-MB-231 breast.
Assay [5] deals with RXF 393 renal.
Assay [6] concerns SF-268 CNS.
Assay [7] has as its system SF-295 CNS.
Assay [8] concerns SF-539 CNS.
The test system of assay [9] is UACC-257 melanoma.
Assay [10] concerns M14 melanoma.

Consider `COc1ccc2nc3cc(Cl)ccc3c(NCCCNCCC(C)O)c2c1` (stereo not given), for which the growth was -16.2% (active) in assay [1]; -18.1% (active) in [2]; -76.1% (active) in assay [3]; -47.5% (active) in assay [4]; -67.6% (active) in assay [5]; -25.9% (active) in assay [6]. The growth in assay [7] is -11.9% (active); in assay [8], -56.9% (active); in assay [9], -83.9% (active); in assay [10], -82% (active).

Consider `O=C(CC1(O)C(=O)Nc2ccc(Br)cc21)c1ccc(Cl)cc1` (stereo not given), for which the growth in [1] is 107%; in assay [2], 98.2%; in assay [3] it was 103%; in [4] it was 98.8%; in [5], 96.4%; in assay [6], 97.5%. The growth in assay [7] was 106%; in [8] it was 108%; in assay [9] it was 88.1%; in [10], 99.3%.

On to `N=C(N)c1ccc(-c2ccc(-c3ccc(Cl)c(Cl)c3)s2)cc1`, for which the growth was -88.9% (active) in [1]; -11.6% (active) in assay [2]; 78.7% in assay [3]; -20.2% (active) in assay [4]; 77.9% in assay [5]; 56.2% in assay [6]. For the same compound, the growth is 35.5% in [7], 52.7% in assay [8], 96.6% in assay [9] and 38.1% in assay [10].

Turning to `C[C@]12CCc3c(ccc4cc(O)ccc34)[C@@H]1C[C@H](O)[C@@H]2O`, the growth was 108% in assay [1]; 105% in assay [2]; 113% in [3]; 79.9% in [4]; 102% in [5]; 103% in assay [6]. Moreover, the growth in [7] was 95.3%; in assay [8], 102%; in [9], 102%; in assay [10], 103%.

As to `CN1Cn2c(ccc2C(F)(F)F)C(=O)CS1(=O)=O`, the growth in assay [1] is 114%; in [2], 110%; in [3], 90.2%; in [4] it was 106%; in assay [5] it was 135%; in [6] it was 108%. In addition, the growth in [7] was 103%; in assay [8], 94.3%; in assay [9], 102%; in assay [10], 104%.

Consider `COc1ccc2c(c1)c(C(=O)c1nc(-c3cn(C)c4ccccc34)no1)cn2C`, for which the growth in assay [1] was 111%; in [2], 72%; in [3], 83.4%; in assay [4] it was 104%; in assay [5], 100%; in assay [6], 103%. Also, the growth in assay [7] is 90%; in assay [8], 97.2%; in assay [9], 89%; in assay [10] it was 104%.

In the case of `Cc1ccc(S(=O)(=O)Nc2cc(Sc3ccccc3)c(O)c3ccccc23)cc1`, the growth in assay [1] is 84.3%; in assay [2], 41.1%; in [3], 77.7%; in assay [4] it was -1.57% (active); in assay [5] it was 105%; in [6], 65.8%. The growth in [7] is 96.8%; in [8], 92.9%; in [9] it was 62.8%; in assay [10], 107%.

On to `O=C(NNc1ccccc1)C1CCCN1` (stereo not given), for which the growth was 60.7% in assay [1]; 11% in [2]; 76.4% in assay [3]; 86.1% in assay [4]; 107% in assay [5]; 64.6% in [6]. The growth was 85% in [7], 80.5% in assay [8], 88.6% in assay [9] and 43.1% in [10].

Take `COc1nc(=O)n(C2C=CC(=O)O2)cc1F` (stereo not given): the growth is 81.1% in assay [1]; 40.8% in assay [2]; 45.5% in assay [3]; 100% in [4]; 80.7% in assay [5]; 85.7% in assay [6]. The growth in assay [7] is 98.2%; in assay [8], 99.1%; in assay [9], 88.8%; in [10], 69.9%.

`ON=C1CCCCCCCC1`: the growth was 107% and 103% in assay [1]; 88.5% and 108% in [2]; 100% and 98.6% in assay [3]; 107% and 123% in [4]; 112% in assay [5]; 99.8% and 96.9% in [6]. Also, the growth in assay [7] is 105% and 103%; in assay [8], 92.1% and 102%; in [9] it was 104% and 107%; in assay [10], 102% and 101%.

For `O=C1/C(=C/c2ccc(-c3cccc(C(F)(F)F)c3)o2)SC(=S)N1CCc1ccc(O)cc1`, the growth in assay [1] is 12.8%; in assay [2] it was 20.6%; in assay [3], 71.6%; in [4] it was 90.5%; in assay [5] it was 82.2%; in assay [6], 56.8%. In addition, the growth in assay [7] was 96.6%; in [8], 76.2%; in [9], 95%; in [10] it was 57.5%.

Turning to `Cc1ccc(NC(=O)c2ccc(CN3CCN(C)CC3)cc2)cc1Nc1nccc(-c2cccnc2)n1`, the growth in [1] was 85.6% and 88.2%; in assay [2] it was 2.02% (active); in [3], 114% and 79.6%; in [4], 88.8% and 81.3%; in assay [5], 94.3% and 69.3%; in [6], 104% and 74.5%. Also, the growth in assay [7] is 84.9% and 66.4%; in assay [8], 75.5% and 38.2%; in [9], 97.2% and 29.6%; in assay [10], 113% and 82.7%.

On to `Cc1nc(-n2[nH]c(=O)ccc2=O)sc1N=Nc1ccccc1`, for which the growth was 112% in assay [1]; 101% in [2]; 102% in assay [3]; 102% in assay [4]; 97.5% in assay [5]; 104% in assay [6]. For the same compound, the growth is 99.3% in assay [7], 99.8% in assay [8], 109% in assay [9] and 97.7% in [10].
